# Screening data (PubChem BioAssay)
# PI4K2A inh = qHTS for small molecular inhibitors of PI4K2A. activity change, negative = inhibition, % at 76.9 µM. hit rate 0.13% among 420,000. purified PI4K2A, ADP-Glo luminescence, 1 h; active compounds read low; in the data active = activity change below about -50%; inconclusive = mostly about -30% to -49%;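 also: -100% = wells without enzyme as full effect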
#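 Compounds are screened against recombinant PI4K2A using PI as substrate and ATP, the latter dispensed at 300 microM. Reactions run one hour at ambient temperature before ADP-Glo detection; full inhibition defined by wells lacking enzyme.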
# Akt phos inh = HTS Assay for Inhibitors of Akt Phophorylation: Primary Screen | hit rate 0.32% among 360,000 | Neuro2A IGF-stimulated pAkt S473 HTRF, 20 min; active compounds read low | activity change, % for hits at 50 µM; in the data active = activity change below about -80%; inconclusive = mostly about -51% to -80%; also: % is scaled to controls: 0 for no effect and ±100 for the full control effect
#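 Neuro2A cells (4,500/well, DMEM with 0.5% FBS) were treated with compound at a single 50 µM final concentration, stimulated with 6 nM IGF for 20 min at 37 °C, and lysed. Phospho-Akt Ser473 was read by HTRF as 665/615 ratio ×10^4.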
# LDHA inh = qHTS assay for inhibitors of human lactate dehydrogenase. L-lactate dehydrogenase A chain (Homo sapiens), P00338. purified LDHA, NADH/diaphorase-resazurin fluorescence; active compounds read low. activity change, % (values are at about 110 or 230 µM). hit rate 0.15% among 480,000. AID 1347041, 2019; in the data active = activity change below about -30%; inconclusive = mostly about -25% to -30%;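 also: plate controls were DMSO wells for no effect and wells without enzyme for full effect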
#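 Human LDH5 at 2 nM final in Tris HCl pH 7.4 with 0.06 mM NADH and 0.2 mM pyruvate, reacted 5 minutes at room temperature. Remaining NADH coupled via diaphorase/resazurin; resorufin fluorescence read at 0 and 20 minutes, normalized to enzyme-free and DMSO wells.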
# D3 antag = qHTS of D3 Dopamine Receptor Antagonist: qHTS; hit rate 2.5% among 360,000; D3R cells, DiscoveRx beta-arrestin luminescence, antagonist mode; active compounds read low; max response, negative = inhibition, %; in the data active = max response below about -50%; inconclusive = no clear call, values can overlap the other calls; also: % is scaled to controls: 0 for no effect and ±100 for the full control effect
#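 Cells expressing the human receptor were seeded at 1500 cells/well, incubated overnight at 37 degrees C in 5% CO2, then exposed to library compounds with dopamine controls for 90 minutes at 37 degrees C before luminescent detection.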
# RGS4 inh = Inhibitors of Regulator of G Protein Signaling (RGS) 4: qHTS. Potency, µM (series often up to 114 µM), for the others: at the highest dose activity change, negative = inhibition, most hits filed as inhibitors. Regulator of G-protein signaling 4 (Homo sapiens), P49798. AID 504845, 2011. hit rate 0.039% among 390,000. Transcreener GDP fluorescence polarization, RGS4-accelerated GTP hydrolysis; active = well fitted inhibition curve with a large enough effect; inconclusive = small, poorly fitted or top-dose-only effect; inactive = no such curve, though single readings can be large or run the other way; also: potency is read from the fitted curve at half-maximal effect; % is scaled to controls: 0 for no effect and ±100 for the full control effect; nearly all actives have a fitted effect of over 75% in size
# Target sequence (P49798 whole entry, looked up): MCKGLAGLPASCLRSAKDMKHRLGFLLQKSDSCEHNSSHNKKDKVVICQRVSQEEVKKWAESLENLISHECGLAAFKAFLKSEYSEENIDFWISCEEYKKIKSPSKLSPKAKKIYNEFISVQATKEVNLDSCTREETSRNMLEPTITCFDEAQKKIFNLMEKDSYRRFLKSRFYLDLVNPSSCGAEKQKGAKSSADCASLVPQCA
#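 MLSMR compounds (23 nl, pin-transferred) preincubated 10 min at room temperature with a 500nM (2x) first reagent, then RGS4 at 900nM (2x) plus Transcreener GDP mix added; fluorescence polarization (620/688 nm) read before and after 90 min at 30 °C.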
# D3 ag = qHTS of D3 Dopamine Receptor Agonist: qHTS | D(3) dopamine receptor (Homo sapiens), P35462 | D3R DiscoveRx beta-arrestin cells, luminescence, 90 min | max activation, % | hit rate 0.58% among 410,000 | AID 652048, 2013; in the data active = max activation above about 30%; also: 0% is about no effect
#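 Agonist mode: compounds and dopamine controls were applied to plated cells for 90 min at 37 degrees C after an overnight attachment at 1500 cells/well. Luminescent read-out followed 30 - 60 minutes at room temperature with DiscoveRx detection reagent.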
# Numbers without * were called inactive; i = inactive; ? = inconclusive; · = no result shown; ! = a repeat was not active; [ ] = another dose, or the depositor's remark. Compounds with a hit are over-represented: about 2.8% of the library has one in this group of screens.
SMILES,PI4K2A inh,Akt phos inh,LDHA inh,D3 antag,RGS4 inh,D3 ag
COc1ccc(-c2noc(-c3cc(-c4ccco4)n[nH]3)n2)cc1,·,·,5,·,·,·
Fc1ccc(-n2cc(CNCCc3cccnc3)c(-c3ccccc3Cl)n2)cc1,4,i,-5,-70*,9%,-4
COc1cccc(-c2cc(C(=O)Nc3ccn(Cc4ccc(C)cc4)n3)no2)c1,-1,i,-13,5,17%[11.4 µM],35*!
O=C1C2CCCCN2C(=O)N1CCN1CCN(c2ccc(F)cc2)CC1 (centres undefined),-2,i,-2,15,-26%,-14
CN1CCN(CC(=O)NN(Cc2ccccc2)c2ccccc2)CC1,-5,i,-44*,-26,6%,-16
O=C(/C=C\c1ccccc1)Oc1cccc2cccnc12,-10,i,4,-59*,20%,-6
CN(C)C(=O)c1ccc(NC(=O)COC(=O)C2CCN(c3ccc(C(F)(F)F)cn3)CC2)cc1,·,·,-2,·,·,·
Cc1cccc(NC(=O)CCCN2C(=O)c3ccccc3C2=O)n1,-2,-111%*,-4,-6,-20%,-4
COc1ccc(-c2nn3c(C(C)(C)C)nnc3s2)cc1OC,·,·,9,·,·,·
Cc1cccc(C(=O)NC2CCCCC2C)c1 (centres undefined),·,·,-20,·,·,·
COc1ccc(C(CNC(=O)c2oc3cc(C)c(C)cc3c2C)N2CCCCC2)cc1 (centres undefined),2,i,-4,?,-29%,-17
O=C(/C=C/c1ccc(Cl)cc1)NCCN1CCOCC1,3,-95%*,-2,-9,15%,-4
CCN(Cc1cnn(C)c1)Cc1nc(Cc2ccccc2Cl)no1,1,i,-4,-11,9%,42*
O=C(NC(c1ccc2c(c1)OCO2)c1ccccn1)C1CCN(CCOc2ccccc2)CC1 (centres undefined),-2,i,-9,-72*,·,8
C=CCc1ccc(OCCN2CCc3ccccc3C2)c(OC)c1,-4,i,-12,-75*,?,-16
O=c1c2c(nc(NCCO)n1C1CCCCC1)-c1ccccc1CC21CCCC1,·,·,9,·,·,·
CCCCS/C(N)=N/N=C/c1ccccc1O,5,-111%*,-3,-50*,-24%,-3
CC(=C/c1ccccc1)/C=N/Nc1nc(N2CCCCC2)nc(N2CCCCC2)n1,6,i,-2,15,-8%,32*
CCCn1nc(C(=O)NC(C)c2cccs2)c2ccccc2c1=O (centres undefined),·,·,5,·,·,·
O=C1c2ccsc2SCCN1Cc1ccc(Cl)cc1Cl,-3,-106%*,-1,19,-31%,0
O=C(COc1ccc(Cl)cc1Cl)Nc1ccc(CN2CCOCC2)cc1,-16,i,-1,4,2%,-1
CC1(C(=O)Nc2ccc(Cl)c(Cl)c2)CCN1C(=O)CC(c1ccccc1)c1ccccc1 (centres undefined),-3,i,-8,-19,·,-8
COc1cccc(OCCSc2nnc3sc4ccccc4n23)c1,5,-112%*,-4,3,15%,-8
CCN(Cc1ccc2c(c1)OCO2)C(=O)CSc1ncnc2sccc12,-4,i,-3,1,4%,19
CC(=O)Nc1cccc(-c2nc3ccccc3s2)c1,-2,i,-10,11,2%,5
Cc1ccc(NC(=O)c2ccc(-n3cccn3)c([N+](=O)[O-])c2)cc1C,0,-110%*,-2,?,16%,-6
Cc1ccc(NC(=S)NNC(=O)c2c(Cl)c(C)nn2C)cc1,4,i,-7,-19,-14%,-14
N#CC1=C(N)OC2=C(C(=O)CC(c3ccccc3)C2)C1c1ccc(F)cc1 (centres undefined),·,·,-2,·,·,·
O=C1C(Nc2cccc(O)c2)=C(N2CCCCC2)C(=O)c2ccccc21,-23,i,34,?,-15%,-14
